Measured values published in PubChem BioAssay (NCI).
This is part of a sample that, as a whole, favours compounds with a hit. Of some 83,000 tested, about 20% had one in any assay.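 Cell lines were cultured in 96-well plates, exposed to a single compound concentration, and assessed for percent growth 48 hours later.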 A number with no mark means an inactive call. Calls of active or inactive are those of the source. Rule for the calls: active = growth percent below 10; inactive = the rest.

Assays:
Assay in all cases: NCI-60 one-dose screen, 48 h (100 = growth as untreated, 0 = no growth, -100 = all killed)
Details in all cases: 10 µM unless noted
[1] = system: HCT-15 colon
[2] = system: HT29 colon
[3] = system: SNB-75 CNS
[4] = system: SNB-19 CNS
[5] = system: U251 CNS
[6] = system: PC-3 prostate
[7] = system: SK-MEL-5 melanoma
[8] = system: LOX IMVI melanoma
[9] = system: SK-MEL-28 melanoma
[10] = system: SK-MEL-2 melanoma
[11] = system: EKVX NSCLC
[12] = system: SN12C renal
[13] = system: UO-31 renal
[14] = system: TK-10 renal
[15] = system: CAKI-1 renal
[16] = system: A498 renal
[17] = system: MOLT-4 leukemia
[18] = system: UACC-62 melanoma
[19] = system: ACHN renal
[20] = system: CCRF-CEM leukemia

| Compound | growth [1] | growth [2] | growth [3] | growth [4] | growth [5] | growth [6] | growth [7] | growth [8] | growth [9] | growth [10] | growth [11] | growth [12] | growth [13] | growth [14] | growth [15] | growth [16] | growth [17] | growth [18] | growth [19] | growth [20] |
| --- | --- | --- | --- | --- | --- | --- | --- | --- | --- | --- | --- | --- | --- | --- | --- | --- | --- | --- | --- | --- |
| CC(=O)c1sc(-c2ccc(F)cc2)cc1O | 97.7% | 105% | 89% | 103% | 100% | 93.9% | 100% | 97.4% | 110% | 107% | 99.7% | 109% | 88.5% | 95.1% | 93.3% | 102% | 93.4% |  |  |  |
| O=C1/C(=C/c2c[nH]c(=O)[nH]c2=O)SC(=S)N1Cc1ccccc1 | 104% | 101% | 80.1% | 95.2% | 97.7% | 98.9% | 100% | 99.8% | 103% | 103% |  |  | 75.8% | 102% | 93.6% | 99.9% | 103% | 91.5% | 102% | 104% |
| CCCCCCCCn1ccc2cc(NC(=O)CN=[N+]=[N-])ccc21 | 96.8% | 104% | 99.6% | 97.1% | 88.7% | 91.2% | 98% | 104% | 109% | 99.3% | 84.9% | 107% | 70% | 111% | 93.3% | 96.7% | 93.3% |  | 104% |  |
| C=C1C(=O)O[C@H]2[C@H]1CC/C(COC(=O)NCc1ccc(Cn3c(=O)sn(-c4ccc(I)cc4)c3=O)cc1)=C\CC[C@@]1(C)O[C@@H]21 | 57% | 34.1% | 81.6% | 107% | 83.6% | 77.5% | 98.3% | 69.4% | 93.9% | 89.7% | 98.4% | 79.1% | 54.4% | 79.9% | 71.5% | 87.7% | 5.6% (active) |  |  | -14.3% (active) |
| COc1cc(C=C2C(=O)NC(=S)NC2=O)cc(CN2CCCC2)c1O | 105% | 109% | 95.4% | 105% | 96.2% | 102% | 111% | 97.6% | 115% | 110% | 101% | 104% | 87% | 109% | 90.5% | 101% | 110% |  | 111% | 107% |
| CCOC(=O)C1=C(CC(O)c2ccc(OC)cc2OC)NC(=O)NC1c1ccccc1 (stereo not drawn) | 110% | 100% | 87.3% | 99.8% | 106% | 95.3% | 95.5% | 94.5% | 115% | 120% | 105% | 105% | 95.8% | 120% | 92.2% | 122% | 17.2% |  | 109% | 95.3% |
| CCOC(=O)c1cnn(CC(C)O)c1NC(=O)NCc1ccccc1C(F)(F)F (stereo not drawn) | 101% | 82.1% | 93.6% | 103% | 101% | 107% | 102% | 100% | 103% | 76.6% | 98.1% |  | 87.1% | 80.9% | 86.4% | 108% | 76% |  | 98.3% | 114% |
| COc1cc(/C=C/C(=O)c2cc(OC)c(OC)c(OC)c2)ccc1Oc1nc2c(c(=O)n(C)c(=O)n2C)n1C | 0.728% (active) | -51.1% (active) | 31% | 18.7% | -81.9% (active) | 7.57% (active) | 28.9% | -81.1% (active) | -45.3% (active) | 76.3% |  | 11.6% |  | -8.16% (active) | -47.2% (active) | 29.4% | 2.13% (active) | -74.1% (active) | -21.9% (active) | 5.81% (active) |
| O=C1/C(=C/c2cccc(Br)c2)COc2ccc(O)cc21 | 21.4% | 15% | 64.4% | 45.1% | 18.3% | 51.2% | 88.3% | -37.1% (active) | 98.8% | 79.2% | 78.4% | 4.81% (active) | 54.1% | 93.1% | 63.5% | 99.5% | 6.15% (active) |  | 54.6% | 0.865% (active) |
| N#Cc1c(-c2ccccc2)cc(-c2ccccc2)n(CCCCC(=O)NO)c1=O | 13.8% | 19.1% | -8.42% (active) | 43.3% | 29.1% | 32.9% | -53% (active) | -54.9% (active) | 17.6% | 40.6% | 30.6% | 23.2% | -51.6% (active) | 28.4% | 1% (active) | 13.2% | 11.4% |  | 2.83% (active) | 11.9% |
| COc1ccc(/C=C/C(c2cc(OC)c(OC)c(OC)c2)n2cncn2)cc1O (stereo not drawn) | 16.5% | 41% | 41% | 34.2% | 20.7% | 23.5% | 23.9% | 50.9% | 59.1% | 18.2% | 59.4% | 49.6% | 54.2% | 41.2% | 34.5% | 19.8% | 21.8% |  | 63.1% | 6.31% (active) |
| Cc1oc(-c2ccc(Cl)cc2)nc1C1=NN(C(=O)c2ccncc2)C(c2ccccc2)C1 (stereo not drawn) | 91.3% | 96.6% | 92.8% | 80.3% | 92.8% | 83.7% | 97.3% | 92.7% | 89.7% | 97.2% | 95.8% | 88.7% | 59.5% | 114% | 76% | 78% | 77.1% |  | 92% | 93.4% |
| O=C(NCCCCCCNC(=O)OCc1ccc2c(Cl)cc(Cl)c(O)c2n1)OCc1ccc2c(Cl)cc(Cl)c(O)c2n1 | -29.1% (active) | -75% (active) | -96.2% (active) | 51.4% | -92.2% (active) | -46.2% (active) | -95.5% (active) | -88.7% (active) | -89.8% (active) | -62% (active) | -69% (active) | -93.4% (active) | -100% (active) | -90.3% (active) | -87.8% (active) | 34.9% | -2.75% (active) |  | -97.5% (active) | 2.24% (active) |
| S=c1ccnc[nH]1 | 103% | 110% | 120% | 102% | 102% | 100% | 109% | 96.5% | 144% | 96.6% | 118% | 96.8% | 82.5% | 127% | 104% | 112% | 107% |  | 99.4% | 123% |
| Clc1ccc(-c2cc(-c3ccccc3)nc(N3CCN(CCCNc4ccnc5cc(Cl)ccc45)CC3)n2)cc1 | -25.5% (active) | -1.6% (active) | -23.9% (active) | 49% | -52.9% (active) | 43.1% | 33.2% | -95.5% (active) | -37.5% (active) | 12.4% | 80.1% | -90.2% (active) | -52% (active) | 40.5% | -31.5% (active) | 69.5% | 2.31% (active) |  | 3.37% (active) | 2.6% (active) |
